B2AR ag: agonists of human beta-2 adrenergic receptor inducing internalization; P07550; Am2.2-beta2AR cells, FAP receptor internalization, flow cytometry; response, % (test concentration not listed); actives 0.43% (n = 340,000);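 active = response above a set limit, near 3 SD of response in nonfluorescent compounds, cut at about 42% in these data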
Target sequence (P07550 whole entry, looked up): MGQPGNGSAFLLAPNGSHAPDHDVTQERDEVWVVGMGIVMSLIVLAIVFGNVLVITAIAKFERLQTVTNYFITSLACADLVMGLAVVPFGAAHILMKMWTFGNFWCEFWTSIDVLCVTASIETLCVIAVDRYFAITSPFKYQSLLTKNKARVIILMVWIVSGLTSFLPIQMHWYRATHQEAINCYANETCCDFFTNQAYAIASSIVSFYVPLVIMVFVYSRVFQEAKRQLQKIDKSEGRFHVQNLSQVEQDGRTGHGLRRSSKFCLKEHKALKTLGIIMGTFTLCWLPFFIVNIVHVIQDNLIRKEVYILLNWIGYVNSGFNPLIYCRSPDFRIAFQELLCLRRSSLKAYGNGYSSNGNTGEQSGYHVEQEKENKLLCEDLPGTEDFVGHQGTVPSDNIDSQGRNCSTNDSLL
TIM10 inh: inhibits growth of TIM10 yeast strain | inhibition, % at 10 µM | actives 1.4% (n = 330,000) | S. cerevisiae TIM10 strain growth, BacTiter-Glo luminescence, 24 h;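 active = inhibition of 40% or more at the single tested concentration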;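 also: wild-type TIM10 isogenic control strain grown at permissive 25 °C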
PfHsp90 set2: reduces growth (ATP signal) of yeast expressing P. falciparum Hsp90 | S. cerevisiae expressing PfHsp90, BacTiter-Glo ATP, 48 h; yeast lacking PDR1 and PDR3 efflux regulators | AID 504621 | inhibition, % at 9.4 µM | actives 0.32% (n = 310,000);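 active = every replicate shows inhibition above about 80%, whatever the replicate mean, limit read from the data; inconclusive = mean inhibition reaches the set limit but some replicate falls short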
tim10-1 inh: tim10-1 yeast growth inhibition | inhibition, % at 20 µM | actives 2.2% (n = 330,000) | S. cerevisiae tim10-1 ts strain growth, BacTiter-Glo, 24 h | AID 463190;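 active = inhibition of at least 40%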;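 also: mutant grown at 25 °C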
tim23-1 inh: inhibits growth of tim23-1 mutant yeast; S. cerevisiae tim23-1 growth, BacTiter-Glo luminescence, 24 h; inhibition, % at 20 µM; actives 1.3% (n = 330,000);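 active = growth inhibition of the mutant yeast at or above 50%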;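 also: temperature-sensitive mutant grown at 25 °C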
tim10-1 conf: tim10-1 yeast growth inhibition, confirmed; shares compounds with tim10-1 inh; S. cerevisiae tim10-1 ts strain growth, BacTiter-Glo, 24 h; inhibition, % at 20 µM; actives 56% (n = 7,400); AID 463213;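 active = inhibition of yeast growth at or above a set limit in either of two repeat tests at 20 µM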;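 also: tim10-1 mutant grown at permissive 25 °C to find synthetic lethal compounds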
tim10 confirm: confirmation of TIM10 yeast growth inhibitors; actives 63% (n = 4,600); S. cerevisiae tim10 strain growth, BacTiter-Glo luminescence, 24 h; shares compounds with TIM10 inh; inhibition, % at 10 µM;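 active = inhibition of yeast growth at or above a set limit in either of two replicates at 10 µM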; also: this counterscreen used the strain with wild-type TIM10
Each line names hits and unclear results; the compound was inactive in the other large screens (follow-up assays come after a bar, where shown). Compounds with a hit are over-represented: about 3.8% of the library has one in this group of screens.

O=[N+]([O-])c1ccc(-c2nc(-c3cccs3)c(-c3cccs3)[nH]2)cc1	TIM10 inh 69, tim10-1 inh 65 | tim10-1 conf 52 | tim10 confirm 61
CCCN1C(=O)/C(=C/c2ccncc2)SC1=S	TIM10 inh 53, tim10-1 inh 45 | tim10-1 conf inactive | tim10 confirm inactive
Cc1nn(-c2ccccc2)c(C)c1/C=N/n1c(-c2ccc(C(C)(C)C)cc2)n[nH]c1=S	TIM10 inh 44, tim10-1 inh 47 | tim10-1 conf 33 | tim10 confirm 44
CCOC(=O)C1(Cc2ccc(OC)cc2)CCN(C(=O)c2cc(C)on2)CC1	none
NC(=O)N/N=C/c1ccc(-c2cccc(C(F)(F)F)c2)o1	none
Cc1ccc(S(=O)(=O)c2c(C)cc(C)[nH]c2=O)c(C)c1	none
CCCCOC(=O)/C(=C\c1ccc([N+](=O)[O-])o1)NC(=O)c1ccccc1	TIM10 inh 45, tim10-1 inh 40 | tim10-1 conf 40 | tim10 confirm inactive
Cc1ccc(Sc2nc(-c3ccccc3)nnc2C(F)(F)F)cc1	TIM10 inh 41.5, tim10-1 inh 40.0 | tim10-1 conf 38.2 | tim10 confirm inactive
COC(=O)CN1C(=S)N(c2ccc(OC)cc2)C(=O)/C1=C/c1ccc(N2CCOCC2)cc1	none (no result: TIM10 inh, tim10-1 inh, tim23-1 inh)
O=C(COC(=O)/C=C/C(=O)OCC(=O)NC12CC3CC(CC(C3)C1)C2)NC12CC3CC(CC(C3)C1)C2	TIM10 inh 45, tim10-1 inh 56 | tim10-1 conf 43 | tim10 confirm inactive
Cc1cc(N2CCC(C)CC2)nc(SCC(=O)c2ccccc2)n1	TIM10 inh 40.8, tim10-1 inh 53.0 | tim10-1 conf 33.5 | tim10 confirm inactive
O=C(CNS(=O)(=O)c1ccc2ccccc2c1)OCC(=O)c1ccc(Br)s1	none
CC(C)(C)NC(=S)NC(=O)C12CCC3CC(CC(C3)C1)C2	TIM10 inh 48.9, tim10-1 inh 44.5 | tim10-1 conf 32.1 | tim10 confirm 36.5
Cc1cc(NC(=O)CSC2=NS(=O)(=O)c3ccccc3N2)no1	none
CCN1CCN(c2cc(N3CCc4ccccc4C3)c(F)cc2[N+](=O)[O-])CC1	TIM10 inh 41, tim10-1 inh 41 | tim10-1 conf 32 | tim10 confirm inactive
COc1ccc(C2C(C#N)=C(N)Oc3cc(N)ccc32)cc1 (stereo unspecified)	none
CCOC(=O)/C(=N\Nc1ccc(Cl)cc1)c1csc(Nc2ccccc2)n1	none
COc1ccc(-c2cc(C(=O)N3CCN(C(c4ccccc4)c4ccccc4)CC3)no2)cc1OC	TIM10 inh 55.9, tim10-1 inh 51.5 | tim10-1 conf 60.0 | tim10 confirm 45.4
O=C(c1cc(-c2ccco2)on1)N1CCN(C(c2ccccc2)c2ccccc2)CC1	TIM10 inh 67.2, tim10-1 inh 61.7 | tim10-1 conf 62.3 | tim10 confirm 58.5
COc1ccc(S(=O)(=O)/N=C2\C=C(Nc3ccc(O)cc3)C(=O)c3ccccc32)cc1	B2AR ag 51.7, TIM10 inh 52.2, tim10-1 inh 66.8 | tim10-1 conf 62.0 | tim10 confirm 81.3
O=C(Nc1ccc(F)cc1)c1cccc2c1C(=O)N(Cc1ccccn1)C2	TIM10 inh 44, tim10-1 inh 68 | tim10-1 conf 65 | tim10 confirm inactive
Cc1cccc(OCCCOc2cccc3cccnc23)c1C	TIM10 inh 47, tim10-1 inh 46 | tim10-1 conf inactive | tim10 confirm 39
COc1ccc(C(=O)/C(=C\c2ccco2)N2C=CC=CC2=C(C#N)C#N)cc1	B2AR ag 60, TIM10 inh 59, tim10-1 inh 53 | tim10-1 conf 41 | tim10 confirm 53
O=c1[nH][nH]c(-c2ccccc2)c1C=Nc1ccc(OC(F)(F)F)cc1	TIM10 inh 41, tim10-1 inh 42 (no result: PfHsp90 set2) | tim10-1 conf 37 | tim10 confirm 37
COc1cccc(N2CCN(C3CC(=O)N(c4ccc(Cl)c(Cl)c4)C3=O)CC2)c1 (stereo unspecified)	TIM10 inh 41, tim10-1 inh 55 | tim10-1 conf 31 | tim10 confirm 40
CCc1cccc2sc(N3CCN(C(=O)c4ccc([N+](=O)[O-])o4)CC3)nc12	TIM10 inh 58, tim10-1 inh 79 | tim10-1 conf 74 | tim10 confirm 89
CCNC(=S)N/N=C/c1cccc(OCc2c(F)cccc2Cl)c1	TIM10 inh 53, tim10-1 inh 44 | tim10-1 conf 37 | tim10 confirm 41
CC(C)Oc1cc(C(=O)N2CCC(N3CCCCC3)CC2)ccc1Nc1nnc(Cl)c(Nc2ccccc2S(C)(=O)=O)n1	none (no result: TIM10 inh, PfHsp90 set2, tim10-1 inh, tim23-1 inh)
COc1ccc(-c2csc(-n3ncc(-c4ccccn4)c3N)n2)cc1	none
CN(C)CCCNS(=O)(=O)c1ccc(N2CCC(c3ccc(Cl)cc3)=N2)cc1	TIM10 inh 52, tim10-1 inh 59 (no result: B2AR ag, PfHsp90 set2) | tim10-1 conf 40 | tim10 confirm 50
COC(=O)Cn1ncc(N(C)Cc2ccccc2)c(Cl)c1=O	none
Cc1cc2[nH]c3c4ccccc4nc(C)c3c2cc1C	none (no result: TIM10 inh, tim10-1 inh, tim23-1 inh)
Cc1csc(=O)n1CC(=O)OCC(=O)NCc1ccc(F)cc1	none
Cc1c(Nc2ccc3nonc3c2[N+](=O)[O-])c(=O)n(-c2ccccc2)n1C	none
COc1cc(C(=O)Nc2ccc3c(c2)CCCN3C(=O)c2ccco2)c([N+](=O)[O-])cc1OC	none (no result: PfHsp90 set2)
O=C(CCl)N(c1ccc(Cl)cc1)c1c[nH]c2ccccc12	B2AR ag 69, TIM10 inh 41, tim10-1 inh 44 | tim10-1 conf 36 | tim10 confirm 28
FC(F)(F)c1ccncc1-c1nnnn1-c1ccc(Cl)cc1	none
CCCc1cc(-c2nc(-c3ccc(Cl)cc3)cs2)ccn1	TIM10 inh 51, tim10-1 inh 47 | tim10-1 conf 45 | tim10 confirm 43
Cc1ccccc1NC1=C/C(=N\S(=O)(=O)c2cccs2)c2ccccc2C1=O	TIM10 inh 66.7, tim10-1 inh 81.7 | tim10-1 conf 77.0 | tim10 confirm 53.7
Cc1c(Cl)cnc(NC(=O)COC(=O)c2ccc([N+](=O)[O-])s2)c1Cl	TIM10 inh 66, tim10-1 inh 49 | tim10-1 conf inactive | tim10 confirm 82
CC(C)OC(=O)CN1C(=O)S/C(=C/c2ccc(N3CCCCC3)o2)C1=O	TIM10 inh 45.7, PfHsp90 set2 inconclusive, tim10-1 inh 46.1 | tim10-1 conf 72.0 | tim10 confirm 83.1
O=C(c1cccs1)N1CCN(c2ncc(C(F)(F)F)cc2Cl)CC1	none
Cc1cc(/C=N\NC(=O)CC(=O)NC2CCCCC2)c(C)n1-c1cccc(Cl)c1Cl	none
Cc1ccc(-c2cc(-c3ccc(F)cc3)nc(N)c2C#N)o1	none
CCn1c(COc2ccccc2)nnc1SCC(=O)CC(=O)Nc1ccccc1OC	none (no result: PfHsp90 set2)

Bioassay records: PubChem, several laboratories
